# Source: PubChem BioAssay
# Experiments:
# [1] = blockers of cytochrome c efflux from mitochondria – biochemical, purified mitochondria (AID 1603); conditions: stronger effect = lower value;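 further: mouse liver mitochondria challenged with calcium chloride; signal normalized to the plate average as 100%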
# [2] = polyglutamine aggregate formation blockers (AID 1604); conditions: polyglutamine-induced protein aggregation inhibition assay; stronger effect = higher value; tested at 2.5 µM
# [3] = glutamate transport activators, MN-1 cells, MN-1 cell line (AID 1612); conditions: MN-1 motor neuron cells, stronger effect = higher value;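 further: tested at 1 µM final; 0% = mean of DMSO vehicle wells on each plate; positive means more glutamate uptake than control and negative means less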
# [4] = 75Q-TubH aggregate inhibition, S. cerevisiae, yeast (AID 1616); conditions: S. cerevisiae 75Q-TubH polyglutamine aggregation suppression; stronger effect = higher value
# [5] = GFP-Q80 aggregate reduction, neuronal-like cells, cell-based, NGF-treated PC12, GFPQ80 (AID 1614); conditions: PC12 NGF-treated GFP-polyQ80 inclusion reduction;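 further: lower means fewer inclusions and 0 means no inclusions at all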
SMILES,cytochrome c release ratio [1],inhibition of aggregation [2],glutamate uptake change [3],aggregation suppression score [4],inclusion score [5]
CN1C2CCC1CC(OC(c1ccccc1)c1ccccc1)C2 (centres undefined),1,62%,-4.45%,1.04,–
CN(C)CC/C=C1/c2ccccc2COc2ccccc21,0.69,92.3%,2.11%,1.19,2
